Test results: PubChem BioAssay
Calls of active or inactive are those of the source.

Experiments:
[1] = tested on: PRMT1 (protein arginine N-methyltransferase 1); assay: PRMT1 binders on small-molecule microarrays, primary screen, biochemical, small-molecule microarray, 635 nm fluorescence (AID 1088); conditions: small-molecule microarray binding, higher = more signal;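 further: binding of Prmt1 protein to compounds spotted on small-molecule microarray slides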
[2] = yeast growth modulation, basal conditions, primary screen, YJM789 clinical isolate, OD600, 24 h (AID 1089);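 further: growth of clinical yeast isolate S. cerevisiae YJM 789 seeded 1000 cells per well; test concentration not given here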; conditions: S. cerevisiae YJM789 growth, higher = more signal, called active from +8 up or from −8 down
[3] = fission yeast growth modulation, primary screen, strain 972, OD600, 24 h, no modulator (AID 1090);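 further: basal condition with compound alone and no growth modifier present; test concentration not given here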; conditions: S. pombe 972 growth, higher = more signal, called active from +8 up or from −8 down
[4] = S. cerevisiae growth modulation with rapamycin, primary screen, strain BY4716, OD600, 96 h (AID 1091); conditions: higher = more signal, called active from +8 up or from −8 down; further: test concentration not given here
[5] = target: Torsin-1A-interacting protein 2 (Homo sapiens) (UniProt Q8NFQ8); assay: LULL1 binders on small-molecule microarray, primary screen, cell lysate, human LULL1 lysate, 635/667 nm fluorescence (AID 1092); conditions: hLULL1 lysate binding, 635 nm fluorescence, higher = more signal;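 further: probe is lysate of COS7 cells overexpressing human LULL1; score merges per-feature 667 nm fluorescence with signal-to-noise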
Chain of Torsin-1A-interacting protein 2 (Homo sapiens) (Q8NFQ8 whole entry, looked up): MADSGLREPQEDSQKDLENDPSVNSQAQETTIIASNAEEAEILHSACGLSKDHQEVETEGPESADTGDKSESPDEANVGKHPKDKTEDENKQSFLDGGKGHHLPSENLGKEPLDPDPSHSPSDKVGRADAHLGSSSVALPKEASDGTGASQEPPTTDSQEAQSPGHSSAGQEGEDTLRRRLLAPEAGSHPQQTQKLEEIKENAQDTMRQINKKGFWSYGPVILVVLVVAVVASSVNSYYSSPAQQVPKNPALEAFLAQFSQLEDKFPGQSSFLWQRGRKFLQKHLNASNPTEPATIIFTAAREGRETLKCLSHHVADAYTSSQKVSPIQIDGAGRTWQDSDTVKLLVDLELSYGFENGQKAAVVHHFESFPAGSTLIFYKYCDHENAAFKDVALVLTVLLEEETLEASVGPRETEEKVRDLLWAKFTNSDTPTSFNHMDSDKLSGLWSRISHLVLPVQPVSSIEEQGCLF

[6] = E. coli growth modulation, two-sided OD650, primary screen, E. coli filamentation project, strain DRC41, 24 h (AID 1093); conditions: OD650, 24 h, higher = more signal, called active from +8 up or from −8 down;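 further: MC1000 strain lacking acrAB efflux and sulA so SOS filamentation is blocked; test concentration not given here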
[7] = small-molecule microarray binders of probe aLefty2, primary screen, biochemical, biotinylated probe, 635/667 nm fluorescence (AID 1094); conditions: higher = more signal;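 further: score merges spot fluorescence near 667 nm with spot signal-to-noise ratio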
[8] = tested on: Noggin (protein binding on small-molecule microarray); assay: Noggin binders on small-molecule microarray, primary screen, biochemical, 635/667 nm fluorescence (AID 1095); conditions: 635 nm fluorescence, higher = more signal;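 further: score merges 667 nm feature fluorescence with signal to noise over triplicate slides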
[9] = target: Neurogenic locus notch homolog protein 3 (Homo sapiens) (UniProt Q9UM47); assay: NOTCH3 binders on small-molecule microarray, primary screen, biochemical, 635/667 nm fluorescence (AID 1096); conditions: NOTCH3 binding, 635 nm fluorescence, higher = more signal
Chain of Neurogenic locus notch homolog protein 3 (Homo sapiens) (Q9UM47 whole entry, looked up): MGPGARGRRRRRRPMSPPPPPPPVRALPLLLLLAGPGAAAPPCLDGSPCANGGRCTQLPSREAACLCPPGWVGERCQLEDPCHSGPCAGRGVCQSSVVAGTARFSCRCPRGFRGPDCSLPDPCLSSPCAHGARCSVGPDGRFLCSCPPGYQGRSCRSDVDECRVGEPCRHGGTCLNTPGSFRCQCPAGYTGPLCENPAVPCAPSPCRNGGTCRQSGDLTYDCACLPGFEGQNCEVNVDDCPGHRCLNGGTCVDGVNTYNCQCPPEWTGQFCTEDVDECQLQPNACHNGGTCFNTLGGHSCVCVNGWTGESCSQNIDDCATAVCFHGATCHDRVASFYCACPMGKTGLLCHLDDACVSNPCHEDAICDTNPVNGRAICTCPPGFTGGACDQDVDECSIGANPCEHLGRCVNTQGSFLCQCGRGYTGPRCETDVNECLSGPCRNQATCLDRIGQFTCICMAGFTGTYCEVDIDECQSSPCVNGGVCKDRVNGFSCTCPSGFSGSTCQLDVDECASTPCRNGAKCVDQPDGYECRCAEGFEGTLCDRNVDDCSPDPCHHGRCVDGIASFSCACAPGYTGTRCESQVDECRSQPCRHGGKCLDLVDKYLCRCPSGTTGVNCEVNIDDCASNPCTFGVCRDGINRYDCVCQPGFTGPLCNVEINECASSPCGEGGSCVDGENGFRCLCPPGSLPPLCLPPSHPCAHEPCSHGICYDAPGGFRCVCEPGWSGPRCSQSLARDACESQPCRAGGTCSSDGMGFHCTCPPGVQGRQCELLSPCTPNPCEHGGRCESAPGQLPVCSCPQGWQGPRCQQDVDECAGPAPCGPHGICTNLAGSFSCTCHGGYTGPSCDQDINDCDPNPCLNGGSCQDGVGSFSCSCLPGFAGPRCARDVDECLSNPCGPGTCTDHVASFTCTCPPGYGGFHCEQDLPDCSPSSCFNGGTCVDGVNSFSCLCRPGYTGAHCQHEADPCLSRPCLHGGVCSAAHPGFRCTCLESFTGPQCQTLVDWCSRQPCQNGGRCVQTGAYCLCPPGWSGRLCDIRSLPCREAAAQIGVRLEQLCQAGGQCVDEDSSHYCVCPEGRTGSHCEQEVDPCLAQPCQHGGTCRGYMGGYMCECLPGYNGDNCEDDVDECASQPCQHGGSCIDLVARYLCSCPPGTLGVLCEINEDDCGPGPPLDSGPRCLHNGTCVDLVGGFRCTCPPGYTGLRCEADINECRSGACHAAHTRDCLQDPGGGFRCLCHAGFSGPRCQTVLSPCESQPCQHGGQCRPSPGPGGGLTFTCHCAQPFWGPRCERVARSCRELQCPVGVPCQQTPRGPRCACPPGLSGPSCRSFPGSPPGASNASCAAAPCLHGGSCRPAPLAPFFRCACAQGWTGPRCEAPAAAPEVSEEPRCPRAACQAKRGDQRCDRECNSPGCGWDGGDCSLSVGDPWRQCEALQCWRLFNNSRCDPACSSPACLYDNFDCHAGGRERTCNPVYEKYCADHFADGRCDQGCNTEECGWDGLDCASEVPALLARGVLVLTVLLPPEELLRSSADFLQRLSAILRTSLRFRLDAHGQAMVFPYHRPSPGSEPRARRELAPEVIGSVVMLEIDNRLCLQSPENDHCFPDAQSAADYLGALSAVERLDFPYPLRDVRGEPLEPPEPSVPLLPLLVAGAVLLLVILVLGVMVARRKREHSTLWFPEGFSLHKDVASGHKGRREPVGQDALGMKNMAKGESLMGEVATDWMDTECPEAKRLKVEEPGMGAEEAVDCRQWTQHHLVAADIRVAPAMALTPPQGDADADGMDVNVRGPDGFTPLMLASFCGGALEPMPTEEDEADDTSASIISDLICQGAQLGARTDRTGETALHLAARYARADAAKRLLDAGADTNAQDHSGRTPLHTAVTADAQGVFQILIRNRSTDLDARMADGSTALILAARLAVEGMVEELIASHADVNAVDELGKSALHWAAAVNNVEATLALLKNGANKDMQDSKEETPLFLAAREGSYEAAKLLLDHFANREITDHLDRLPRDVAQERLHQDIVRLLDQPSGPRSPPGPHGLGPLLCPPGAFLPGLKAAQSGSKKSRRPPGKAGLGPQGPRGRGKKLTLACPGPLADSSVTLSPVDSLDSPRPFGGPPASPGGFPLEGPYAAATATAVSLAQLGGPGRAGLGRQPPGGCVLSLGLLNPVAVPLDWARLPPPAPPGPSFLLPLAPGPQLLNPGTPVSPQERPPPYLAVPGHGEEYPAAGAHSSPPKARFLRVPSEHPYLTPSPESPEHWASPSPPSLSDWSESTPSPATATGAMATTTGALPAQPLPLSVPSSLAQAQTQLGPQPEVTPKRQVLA

[10] = small-molecule microarray binders of probe aEGFR, primary screen, biochemical, biotinylated probe, 635/667 nm fluorescence (AID 1097); conditions: higher = more signal;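 further: probe is a biotinylated anti-EGFR antibody binding compounds printed on slides; score combines fluorescence near 667 nm and signal to noise of each spot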

Structure (SMILES) | composite z-score [1] | z-score [2] | z-score [3] | z-score [4] | composite z-score [5] | z-score [6] | composite z-score [7] | composite z-score [8] | composite z-score [9] | composite z-score [10]
CC(=O)c1ccc(C(O)C2C=CC3C(=O)NC(=O)C3N2Nc2ccc(Cl)cc2Cl)cc1 (stereo not given) | -0.002 | 0.727 (inactive) | 0.973 (inactive) | 1.14 (inactive) | 3 | -1.08 (inactive) | 0.0277 | -0.742 | 0.424 | -0.0828
CCCC[C@@H]1C[C@H]1[C@@H](NC(=O)Cc1ccccc1)c1ccc(Cl)cc1 | 0.576 | 0.0911 (inactive) | -1.16 (inactive) | 1.68 (inactive) | 3.14 | -0.76 (inactive) | 0.105 | 1.34 | 1.03 | 0.218
C=CCC(OC(C)=O)[C@@H]1[C@@H](N(Cc2cccc3ccccc23)C(=O)c2cccc3ccccc23)c2cc(OCCCO)ccc2N1C(=O)Cc1ccc2ccccc2c1 (stereo not given in full) | -0.254 | -0.796 (inactive) | 0.0827 (inactive) | -1.45 (inactive) | -0.0809 | -0.225 (inactive) | -0.193 | 0.0493 | 0.002 | -0.0675
CC#CCO[Si](C#CCCCCCC)(C(C)C)C(C)C | 0.276 | 0.176 (inactive) | -19.1 (active) | -1.61 (inactive) | 0.373 | -0.0013 (inactive) | 0.137 | -2.8 | -1.16 | -0.466
COc1ccc(NN2C(C(O)c3cc(C(F)(F)F)cc(C(F)(F)F)c3)C=CC3C(=O)N(C4CCCCC4)C(=O)C32)cc1 (stereo not given) | 1.28 | -0.0995 (inactive) | 0.495 (inactive) | 0.518 (inactive) | 2.59 | -0.804 (inactive) | 0.849 | 0.535 | 1.06 | 0.705
COc1ccc(CCNC(=O)[C@@]2(Sc3ccc(C)cc3)CC(=O)N(C(C)C)[C@@H]2c2ccc(CO)cc2)cc1 | 0.633 | 0.956 (inactive) | 0.0503 (inactive) | 0.088 (inactive) | 2.09 | -0.015 (inactive) | 0.0507 | -1.4 | -1.15 | -0.249
COc1ccc(NN2C(C(O)c3ccc(OC)cc3)C=CC3C(=O)N(C4CCCCC4)C(=O)C32)cc1 (stereo not given) | 1.43 | -0.0924 (inactive) | 1.01 (inactive) | 0.365 (inactive) | 2.12 | 0.0447 (inactive) | 0.103 | 0.157 | 1.08 | 0.21
CCOC(=O)C1=CCC(c2cc3ccccc3[nH]2)N(S(=O)(=O)c2ccccc2[N+](=O)[O-])C1 (stereo not given) | 0.659 | -0.134 (inactive) | 1.18 (inactive) | 1.41 (inactive) | 3.07 | -0.424 (inactive) | -0.125 | 0.674 | 0.356 | 0.0357
COc1ccccc1CN1C(=O)c2ccccc2[C@@H](C(=O)NCCCN(C)C)[C@@H]1c1ccc(CO)cc1 | -1.06 | -0.376 (inactive) | -2.26 (inactive) | -1.63 (inactive) | -1.07 | 0.874 (inactive) | -0.135 | -0.649 | -0.784 | -0.111
CC(C)C[C@H]1NC(=O)[C@@]23C(=O)N[C@@H](Cc4ccccc4)C2[C@H](C)[C@@]2(C)O[C@H]2C3/C=C/C/C=C\CNC(=O)[C@@H]2CCCN2C1=O (stereo not given in full) | 1.52 | -0.397 (inactive) | -1.08 (inactive) | -0.579 (inactive) | 1.58 | -1.14 (inactive) | -0.147 | 0.588 | 0.696 | -0.008
O=C(NCC(F)(F)F)[C@@H]1c2ccccc2C(=O)N(CC23CC4CC(CC(C4)C2)C3)[C@H]1c1ccc(CO)cc1 | 1.54 | -3.48 (inactive) | -1.94 (inactive) | -1.47 (inactive) | 1.81 | 1.37 (inactive) | -0.129 | 1.14 | 1.1 | -0.0902
CCCCC=C[C@@H](NC(=O)c1ccc(C(F)(F)F)cc1)c1ccccc1 | -0.461 | -0.27 (inactive) | -8.36 (active) | -1.79 (inactive) | 0.748 | -1.07 (inactive) | -0.0285 | -0.905 | -0.76 | -0.566
CO[C@H]1O[C@H](CO)[C@@H](OC(=O)Nc2ccc3c(c2)OCO3)[C@@H]2OC(=O)[C@@H](Cc3ccccc3)C/C=C/C[C@H](Cc3ccccc3)C(=O)O[C@@H]12 | 1.48 | 1.17 (inactive) | 0.78 (inactive) | 2.27 (inactive) | 1.29 | 0.156 (inactive) | -0.0562 | 0.566 | 0.887 | 0.0528
C=C(C(=O)CC[C@@H](OC(C)=O)c1cccc(OCCO)c1)C(C)C | 0.745 | 1.55 (inactive) | -0.464 (inactive) | 0.339 (inactive) | 1.62 | 0.351 (inactive) | -0.186 | -0.0056 | 0.507 | -0.207
